Screening data (PubChem)
Sampled rows, rich in hits. Any-hit rate of the full collection: about 2.2%.
FUS yeast rescue = qHTS for Suppressors of FUS Proteinopathy: Primary screen using FUS-linked yeast assay; AID 1347120, 2019; S. cerevisiae FUS-expressing, growth rescue, OD600, 24 h; Potency, µM (doses to about 76.6 µM), actives largely listed as activators; actives 0.24% (n = 390,000); note: nearly all actives have a fitted effect of over 55% in size
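Restored growth of FUS-toxic S. cerevisiae, read as 600 nm absorbance after 24 h at 30C in galactose medium (starting OD 0.005). Controls CP55940 and DMSO.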
TDP-43 yeast inh = qHTS of TDP-43 Inhibitors; TDP-43 expressing yeast growth rescue, BacTiter-Glo, 24 h; Potency, µM (doses to about 46.1 µM), actives largely listed as activators; actives 1.8% (n = 410,000); note: nearly all actives have a fitted effect of over 50% in size
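Cell-based yeast growth screen: TDP-43 expression induced in galactose, inoculum OD600=0.02 after raffinose pregrowth to mid-log. Read-out BacTiter-Glo luminescence at 24 hr, 30 deg C; inhibition of toxicity seen as signal increase.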
aSyn yeast inh = qHTS of alpha-syn Inhibitors. Yeast expressing alpha-synuclein, growth rescue, BacTiter-Glo, 24 h. Potency, µM (series often up to 46.1 µM), hits mostly activators. actives 0.14% (n = 370,000). AID 652106, 2013; note: nearly all actives have a fitted effect of over 65% in size
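Readout is rescue of growth in alpha-synuclein-expressing yeast, so inhibitors of toxicity appear as activators. Growth after 24 hr at 30 deg C in galactose medium is quantified by luminescence.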
Mito fusion yeast = qHTS Assay for Small Molecule Inhibitors of Mitochondrial Division or Activators of Mitochondrial Fusion | actives 0.23% (n = 320,000) | Potency, µM (series often up to 46.1 µM), actives largely listed as activators | S. cerevisiae fusion-defective mutant growth rescue, CellTiterGlo 48 h; note: nearly all actives have a fitted effect of over 45% in size
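Growth-rescue viability read-out: after 48 h at the non-permissive 37C in glycerol/ethanol YPEG, yeast mitochondrial fusion mutants are measured by CellTiterGlo luminescence; compounds (23 nl pinned per well) restoring growth score as division inhibitors or fusion activators.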
Abeta yeast res = qHTS for compounds that reverse cellular toxicity of Amyloid beta (A-beta) peptide in yeast: Primary Screen. actives 0.063% (n = 410,000). yeast expressing A-beta42, growth rescue, OD600, 48 h; response scale: 0% DMSO, 100% iron-clioquinol control. Potency, µM (highest dose often 46.1 µM), most hits filed as activators; note: nearly all actives have a fitted effect of over 55% in size
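Yeast A-beta toxicity model in growth medium with pinned compounds, 48 h at 30 C; growth read as absorbance at 600 nm. Normalized to FeCl3/clioquinol equimolar mix (positive) and DMSO (negative).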
Hits are given with their value; i = inactive; ? = inconclusive; nt = not tested or not shown; ! = a repeat was not active; [ ] = remark or other dose. Calls come from the whole dose curve; as a rule, active = well fitted curve in the direction sought with a large enough effect; inconclusive = small, poorly fitted or top-dose-only effect, or another doubt; inactive = no such curve, though single readings can be large; an effect the other way counts as inactive or inconclusive.

SMILES | FUS yeast rescue | TDP-43 yeast inh | aSyn yeast inh | Mito fusion yeast | Abeta yeast res
CCOc1ccc(NC(=O)CC2C(=O)N(c3ccc(OC)cc3)C(=O)N2C2CCCCC2)cc1 (stereo unspecified) | 40µM | i | nt | nt | i
Cc1ccc(Cc2c(-c3cccc(Cl)c3)nc3ccc(Br)cn23)cc1 | ? | ? | i | nt | i
CC1=C(C(=O)Nc2cccnc2)C(c2ccc(F)cc2)n2nc(SCc3ccccc3)nc2N1 (stereo unspecified) | i | i | nt | nt | i
O=C(NC(=S)Nc1ccccn1)c1ccc(-c2ccccc2)cc1 | i | ? | i | i | i
CCCC(=O)N1CCN(c2nc3ccc(F)cc3s2)CC1 | i | ? | nt | nt | i
COc1ccc(-c2noc(CSc3nnc(-c4ccncc4)n3-c3ccc(C)c(C)c3)n2)cc1 | i | i | nt | nt | i
CC(=O)c1ccc(N2CCN(C(=O)c3ccc4c(Cl)c5c(nc4c3)CCCC5)CC2)cc1 | nt | nt | nt | i | nt
CSc1nc2ccc(NS(=O)(=O)c3ccc([N+](=O)[O-])cc3)cc2s1 | i | ? | i | i | i
O=C(NNC(=S)Nc1cccc(C(F)(F)F)c1)c1ccccc1Cl | i | i | i | i | ?
CNC(=O)c1c(NC(=O)c2ccc(N3C(=O)CCC3=O)cc2)sc2c1CCC(C)C2 (stereo unspecified) | nt | 31.6µM | i | nt | i
CCOC(=O)c1c(C)n(C)c2ccc(OCC(O)Cn3nc(C)c(Br)c3C)cc12 (stereo unspecified) | ? | 15.8µM | i | ? | i
Cc1cccc(-c2nc3scc(CCNS(=O)(=O)c4ccc5c(c4)OCCO5)n3n2)c1 | i | i | nt | nt | i
O=C(Nc1cccc(-c2csc(Nc3ccc(Cl)cc3)n2)c1)c1cccc(C(F)(F)F)c1 | i | 25µM | i | i | i
O=C(Cc1cccs1)N(Cc1ccco1)C1(C(=O)NC2CCCCC2)CCCCC1 | i | i | i | i | i
CC(C)(C)C(=O)N1CCC[C@H]1C(O)(c1ccccc1)c1ccccc1 | i | i | i | 35µM | i
CC(=O)Nc1ccc(/C=C/C(=O)c2ccc3c(c2)OCCO3)cc1 | i | i | i | i | i
CCN(C[C@@H]1[C@@H](c2ccccc2)[C@H](CO)N1S(C)(=O)=O)C(=O)C1CCC1 | i | nt | nt | nt | nt
COc1cc(OC)cc(C(=O)NC(=S)NNC(=O)c2cnccn2)c1 | i | ? | 3.55µM | i | i
COc1ccc(C(=O)O/N=C(\C)c2cnccn2)cc1 | i | 18µM | i | i | i
CCCCCC1CCC(C(=O)NNC(=S)NCC)CC1 (stereo unspecified) | i | i | i | i | i
CC(C)CCNC(=O)CCCOc1ccccc1 | i | i | i | i | i
CC1CCCN(CCCNS(=O)(=O)c2cc3c(cc2Br)CCN3C(=O)C2CC2)C1 (stereo unspecified) | i | nt | nt | nt | nt
O=C(O)C1C2C=CC(CC2)C1C(=O)O (stereo unspecified) | ? | 20µM | i | i | ?
COc1ccccc1C(C[N+](=O)[O-])c1c[nH]c2ccccc12 (stereo unspecified) | i | 20µM | ? | i | i
CC(C)(C)OC(=O)NCCCC[C@H](NC(=O)c1nc[nH]c1C(=O)NC(c1ccccc1)c1ccccc1)C(=O)OC(C)(C)C | 15.8µM | i | i | i | i
SMILES | FUS yeast rescue | TDP-43 yeast inh | aSyn yeast inh | Mito fusion yeast | Abeta yeast res
c1ccc2c(-c3csc(-c4ccncc4)n3)c[nH]c2c1 | i | 4µM | i | i | i
CC(=O)NCCc1nc(-c2ccc(Cl)cc2)no1 | i | i | i | nt | i
CC(C)C[C@H](NC(=O)c1nc[nH]c1C(=O)NC1CCN(C(=O)OC(C)(C)C)CC1)C(=O)OC(C)(C)C | 14.1µM | i | i | i | i
N#Cc1ccc(-c2nc3ccc(Cl)cn3c2Cc2cccc(F)c2)cc1 | i | i | i | nt | i
CCOC(=O)[C@@]12CCCC3=C1N(CCC3)C(=O)[C@H]2CC(=O)N1CCN(C(=O)C2CC2)CC1 | i | nt | nt | nt | nt
Cc1nnc2sc(-c3csc4c3CCCC4)nn12 | ? | 13µM | i | i | i
Cc1ccc(S(=O)(=O)N2CCN(c3nc(-c4cccs4)nc4ncccc34)CC2)cc1 | nt | nt | i | nt | nt
COc1ccc(Nc2nc(-c3sc(C)nc3C)cs2)c(OC)c1 | i | 15.8µM | i | i | i
Cc1ccc(C)c(N2CCN(C(=O)c3cc4ccc5cccnc5c4[nH]3)CC2)c1 | ? | 12.6µM | nt | nt | i
COc1ccc(-c2cc(-c3ccccc3)nc(-c3ccc4c(c3)NC(=O)CO4)c2)cc1 | i | 13µM | nt | i | i
O=C1CC(=C2c3ccccc3-c3ccccc32)C(=O)N1CCN1CCN(c2ccccc2)CC1 | 40µM | i | i | nt | i
COc1ccc(-c2nnc3sc(COc4ccccc4)nn23)cc1 | i | 2.82µM | i | i | i
Cc1cc(C)n(CC(=O)Nc2cccc(C(F)(F)F)c2)n1 | i | i | i | i | i
COc1ccc(C2=CC3=C(Br)C(=O)C(C)(OC(=O)c4ccc(Cl)nc4)C(=O)C3=CO2)cc1 (stereo unspecified) | i | 14µM | i | i | i
NNc1ccc(Cc2ccc(Cl)cc2Cl)nn1 | i | i | i | i | i
CCOc1ccccc1CNC(=O)c1ccc2c(c1)nc1n2CCCCC1 | i | i | nt | nt | i
Cc1ccc(C)c(N2CCN(C(=O)CC3Sc4ccccc4NC3=O)CC2)c1 (stereo unspecified) | ? | 22.4µM | ? | i | i
O=C(Nc1ccccn1)c1ccc(Br)s1 | i | 6.31µM | i | i | i
O=C(Nc1ccc(F)cc1F)C(Cc1ccccc1)N1Cc2ccccc2C1=O (stereo unspecified) | i | i | nt | nt | i
CSc1ccc(C=NNC(=O)c2cc(-c3ccc(Cl)cc3)n[nH]2)cc1 | i | nt | nt | nt | nt
CCN(CC)CC#CCOC(=O)C(O)(c1ccccc1)C1CCCCC1 (stereo unspecified) | i | i | i | 23µM! | i
O=C(Nc1nc2c(s1)CCc1ccccc1-2)c1ccco1 | i | 13µM | i | i | i
CN(c1ccccc1)S(=O)(=O)c1ccc(NC(=O)c2ccc(F)cc2)cc1 | i | i | i | nt | i
CCC(O)c1cc2c(cc1NC(=O)c1cccc(Br)c1)OCCO2 (stereo unspecified) | i | 13µM | i | nt | i
CCOc1ccccc1N=C1SCC(C)N1C(=O)C1CCN(c2ncnc3sc(C)c(C)c23)CC1 (stereo unspecified) | i | 20µM | i | nt | i
SMILES | FUS yeast rescue | TDP-43 yeast inh | aSyn yeast inh | Mito fusion yeast | Abeta yeast res
CCN1CCN(c2cc3c(cc2F)c(=O)c(S(=O)(=O)c2cc(C)cc(C)c2)cn3CC)CC1 | i | i | nt | nt | i
CN(C)CCOC1c2ccccc2CCc2ccc3ccccc3c21 (stereo unspecified) | i | 16µM | ? | nt | i
Cn1c(=O)c(Cc2ccccc2)c(O)c2ccccc21 | i | i | i | i | i
COC(=O)c1ccc(OC(=O)CS(=O)c2ccccc2[N+](=O)[O-])cc1 (stereo unspecified) | i | 12.6µM | i | i | i
Cc1ccc(-c2nnn(CC(=O)N(CC3CCCO3)C(C(=O)NC3CCCC3)c3ccc(O)cc3)n2)o1 (stereo unspecified) | 28µM | i | i | i | i
O=C(NC(=S)NC1CCCCCC1)c1cncc(Br)c1 | nt | 16µM | i | i | ?
COc1ccc(-n2c(SCC(=O)NCC3CCCO3)nnc2-c2ccncc2)cc1 (stereo unspecified) | i | nt | nt | nt | nt
Cc1ccc2oc(C(=O)NCc3ccc4c(c3)OCO4)c(C)c2c1 | i | 22.4µM | i | i | i
Cc1ccc(C)c(CN2C(=O)c3ccccc3S(=O)c3ccc(C(=O)N4CCN(c5cccc(Cl)c5)CC4)cc32)c1 (stereo unspecified) | 10µM | i | nt | nt | i
CCOc1ccccc1C(=O)NCc1nc2cccnc2n1Cc1ccc(C)cc1 | i | 16µM | nt | nt | i
